We go through eleven compounds from the supplement of paper PMC13380429.

Test [1] deals with Vero E6 infected with SARS-CoV-2. The test is described as follows: morphology score (similarity to uninfected cells); higher = more like uninfected cells. Conditions: 24 h.
Test [2] shares this test system. The test is described as follows: SARS-CoV-2 infection rate relative to infected DMSO; higher = more infection, active = 60 or less. The note with it: 24 h.

In turn, `CCOC(=O)C1=C(C)NC(c2ccccc2)=C(C(=O)OCc2ccc([N+](=O)[O-])cc2)[C@@H]1C#Cc1ccccc1` (10 µM) returned a morphology score in test [1] of 0.304. The SARS-CoV-2 infection rate in test [2] is 89% (inactive).

As for `CN1CCC(=C2c3ccccc3Sc3ccccc32)CC1` [pimethixene] (10 µM), the morphology score in test [1] amounted to 0.373. Besides, the SARS-CoV-2 infection rate in test [2] is 85.5% (inactive).

Take `CN(C)C1CCN(C(=O)c2ccc(NC(=O)Nc3ccc(-c4nc(N5CCOCC5)nc(N5CCOCC5)n4)cc3)cc2)CC1` (10 µM): the morphology score in test [1] was -0.0113. Also, the SARS-CoV-2 infection rate in test [2] is 115% (inactive).

`Cc1nc(C)c(-c2ccc(C3CCC(CC(=O)O)CC3)cc2)nc1C(N)=O` (configuration not stated) (10 µM): the morphology score in test [1] amounted to 0.134. Besides, the SARS-CoV-2 infection rate in test [2] was 89.5% (inactive).

Take `Cc1c[nH]c2ncnc(N3CCC(CN)(C(=O)Nc4cccc(OC(=O)N(C)C)c4)CC3)c12` (10 µM): the morphology score in test [1] amounted to 0.156. The SARS-CoV-2 infection rate in test [2] was 94% (inactive).

As to `CCCCC/C=C\C/C=C\C/C=C\CCCCC(=O)O` [gamma-linolenic-acid] (10 µM), in test [1], the morphology score turned out to be 0.0589. Moreover, the SARS-CoV-2 infection rate in test [2] is 102% (inactive).

`CC(C)C[C@H](NC(=O)N1CCCCCC1)C(=O)N[C@H](Cc1cn(C)c2ccccc12)C(=O)N[C@H](Cc1ccccn1)C(=O)O` (10 µM): the morphology score in test [1] is 0.257. The SARS-CoV-2 infection rate in test [2] is 100% (inactive).

Regarding `C[N+]1(CCCCC[N+]2(C)CCCC2)CCCC1` [pentolinium] (10 µM), in test [1], the morphology score is -0.0223. Moreover, the SARS-CoV-2 infection rate in test [2] is 102% (inactive).

Turning to `Nc1nc(=O)c2c([nH]1)NCC(CNc1ccc(C(=O)N[C@@H](CCC(=O)O)C(=O)O)cc1)N2C=O` (some centres not stated) [leucovorin] (10 µM), in test [1], the morphology score was -0.0198. Moreover, the SARS-CoV-2 infection rate in test [2] is 89.8% (inactive).

Take `CC1CCc2c(N3CCC(O)CC3)c(F)cc3c(=O)c(C(=O)O)cn1c23` (configuration not stated) [nadifloxacin] (10 µM): in test [1], the morphology score is -0.0037. In test [2], the SARS-CoV-2 infection rate is 106% (inactive).

In the case of `COc1cc2c(Nc3ccc(NC(=O)c4ccccc4)cc3)ncnc2cc1OCCCN1CCOCC1` (10 µM), the morphology score in test [1] was -0.13. The SARS-CoV-2 infection rate in test [2] is 108% (inactive).
